High-throughput results as filed in PubChem.
Most compounds without a hit are left out; they make up all but 12% or so of the library.
ALDH1A1 inh = blocks purified human ALDH1A1 activity; P00352; Purified ALDH1A1, NADH fluorescence, propionaldehyde substrate; Potency, µM (titrated, usually from 75.3 µM), for inactives: at the highest dose activity, negative = inhibition, actives largely listed as inhibitors; actives 7.3% (n = 220,000); active = well fitted inhibition curve with a large enough effect, not every such curve was filed as active; inconclusive = small, poorly fitted or top-dose-only effect, or another doubt; inactive = no such curve, though single readings can be large or run the other way;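 note: plate controls were no enzyme wells and a reference inhibitor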
VP16 counter = counter-screen for ROR gamma inhibitors: Gal4-VP16 reporter | Drosophila S2 Gal4-VP16 UAS-luciferase, luminescence, 20 h | Potency, µM (highest dose often 53.6 µM), without a hit: top-dose activity, negative = inhibition, actives largely listed as inhibitors | actives 3.5% (n = 310,000) | AID 2546;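 note: Gal4-VP16 expression switched on by copper sulfate through the metallothionein promoter; nearly all actives have a fitted effect of over 50% in size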
PLK1 PBD inh = PLK1 (human) polo-box domain binding inhibition | P53350 | Potency, µM, inactives show max response, negative = inhibition, hits mostly inhibitors | Plk1 PBD binding of FITC phosphopeptide, fluorescence polarization | actives 2.8% (n = 360,000) | AID 720504; note: series mostly up to about 57 µM; nearly all actives have a fitted effect of over 65% in size
Sfp inh = blocks B. subtilis Sfp PPTase activity; Biochemical Sfp PPTase activity, qHTS; Potency, µM, for inactives: largest response in the series, negative = inhibition, actives largely listed as inhibitors; actives 3.5% (n = 310,000);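 note: the enzyme is Sfp with the accession as filed and its product quenches rhodamine fluorescence; 0% = enzyme reaction without inhibitor and -100% = no enzyme wells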
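Compounds were incubated with enzyme (final 15 nM) for 15 min at room temperature before substrate addition started the reaction. Fluorescence at 525 nm excitation, 598 nm emission was recorded immediately and after 30 minutes.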
RORg inh = inhibitors of mouse ROR gamma transcriptional activity. AID 2551. actives 5.4% (n = 310,000). Potency, µM (titrated, usually from 53.6 µM), for the others: at the highest dose activity change, negative = inhibition, actives largely listed as inhibitors. P51450. Drosophila S2 Gal4-RORgamma UAS-luciferase reporter, 20 h; note: nearly all actives have a fitted effect of over 60% in size
Target sequence (P51450 whole entry, looked up, the tested form may be a part): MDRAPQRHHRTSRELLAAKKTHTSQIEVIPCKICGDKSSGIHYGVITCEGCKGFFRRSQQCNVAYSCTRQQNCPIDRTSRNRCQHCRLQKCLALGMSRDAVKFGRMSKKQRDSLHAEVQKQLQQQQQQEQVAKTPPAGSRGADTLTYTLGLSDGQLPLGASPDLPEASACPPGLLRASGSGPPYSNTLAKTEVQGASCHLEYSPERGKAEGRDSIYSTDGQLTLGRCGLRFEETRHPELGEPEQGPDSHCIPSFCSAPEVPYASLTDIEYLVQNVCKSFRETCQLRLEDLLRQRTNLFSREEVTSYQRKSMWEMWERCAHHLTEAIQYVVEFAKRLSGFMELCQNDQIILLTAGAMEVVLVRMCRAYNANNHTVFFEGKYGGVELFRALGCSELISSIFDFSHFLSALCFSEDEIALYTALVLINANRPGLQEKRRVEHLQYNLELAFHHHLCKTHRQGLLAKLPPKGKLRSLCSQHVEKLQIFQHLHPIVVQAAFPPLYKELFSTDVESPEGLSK
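Drosophila Schneider cells stably carrying a metallothionein-driven Gal4 DBD–ROR gamma fusion and a UAS-Photinus luciferase reporter were exposed to compound for 1 hr, then induced with copper sulfate (700 uM final) for 20 hr at ambient temperature before luminescence reading.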
The depositor's hits bear a star; ? = inconclusive; nt = no result shown; ! = a repeat was not active; [ ] = remark or other dose. Unless noted, calls come from the whole dose curve; as a rule, active = well fitted curve in the direction sought with a large enough effect; inconclusive = small, poorly fitted or top-dose-only effect, or another doubt; inactive = no such curve, though single readings can be large; an effect the other way counts as inactive or inconclusive. Unless noted, % is set by controls: 0 for no effect and ±100 for the full control effect; potency is the fitted concentration of half-maximal effect.

SMILES	ALDH1A1 inh	VP16 counter	PLK1 PBD inh	Sfp inh	RORg inh
COc1cccc(S(=O)(=O)N(C)C[C@H]2OCc3cnnn3CCCC(=O)N([C@H](C)CO)C[C@H]2C)c1	nt	nt	-14%	nt	nt
C=CCn1c(N)c(C(=O)NCCC2=CCCCC2)sc1=S	3.5µM*	3%	7.5µM*	25µM*	11%
CCCCc1ncc(CN2CCC(n3nccc3NC(=O)c3ccccc3OC)CC2)[nH]1	nt	-5%	24µM*	1%	-8%
Cc1ccc(OCC(=O)N2N=C(c3ccncc3)CC2(O)C(F)(F)F)cc1C (centres undefined)	nt	-15%	-4%	23%	4µM*
Cn1c(=O)c2c([nH]c(=S)n2CCCc2ccccc2)n(C)c1=O	nt	-19%	-30%	50µM*	-43%
O=c1c2cc3c(nc2[nH]c(=S)n1-c1ccccc1)CCCC3	nt	?	7%	20%	2.5µM*
O=C(CC1SC(N2CCOCC2)=NC1=O)Nc1ccc(Cl)c(C(F)(F)F)c1 (centres undefined)	nt	nt	-12%	nt	nt
COc1ccc(N=c2oc3ccccc3cc2C(=O)Nc2ccccn2)cc1OC	-1%	-12%	nt	-13%	-4%
Cc1cc2nc(-c3ccc(=O)[nH]c3)n(C)c2cc1C	nt	0%	1%	11%	-16%
CC(=O)N1CCc2cc(S(=O)(=O)C(C)CC(=O)NCc3ccc(C)o3)ccc21 (centres undefined)	nt	-7%	-14%	-24%	2%
CC(=O)N1C[C@H]2CON(C)[C@H]2C[C@H]1c1cccc(-c2ccc(C#N)cc2)c1	nt	nt	-7%	nt	nt
Nc1cc(=O)[nH]c(SCC(=O)Nc2cccc(Cl)c2)n1	-2%	-3%	0%	12%	1%
CS(=O)(=O)c1ccc(Sc2nc3ccccc3s2)c([N+](=O)[O-])c1	6%	10µM*	-15%	-5%	11µM*
FC(F)(F)c1cccc(-c2noc(-c3cc(-c4ccccc4)c(C(F)(F)F)s3)n2)c1	4%	1%	nt	0%	11%
COc1ccc(S(=O)(=O)CCC(=O)NC2CCCCC2)cc1	-8%	6%	30µM*	11%	?
Cc1ccc(C)n1-c1ccc(N2CCOCC2)c([N+](=O)[O-])c1	nt	6%	-5%	-5%	-3%
CCN(CC)c1ccc(/C=N/n2c(C)cc(C)cc2=O)cc1	7.9µM*	6%	-1%	8%	1%[10 µM]
Cc1ccc(-c2ccc(SCC(=O)N3CCCc4ccccc43)nn2)cc1	?	4%	nt	-24%	20%
CCSc1nnc(NC(=O)c2ccccn2)s1	?	3.2µM*	-3%	13%	2µM*
Cc1cc(C)n(-c2nc(SCCN(C)C)c3c4c(sc3n2)CCCC4)n1	?	7.9µM*	2%	-18%	2.8µM*
Cc1ccc2nc(-c3ccc(NC(=O)COCC(=O)O)cc3)sc2c1	?	-17%	-23%	-2%	-17%
CCc1nc(SCC(=O)c2ccccc2)c2ccccc2n1	?	0%	?	-11%	-1%
Cn1cc(Cl)c(-c2n[nH]c(=S)n2-c2ccccc2)n1	-13%	-6%	2%	-8%	-40%
O=C(NC[C@@H]1CCCCN1)c1cc(OCC(F)(F)F)ccc1OCC(F)(F)F	6%[20.9 µM]	0%[17 µM]	nt	22%	-13%[16.9 µM]
COCCn1c(C)cc(C(=O)CSc2cc(C)c3ccc(OC)cc3n2)c1C	4%	2.2µM*	?	-18%	6.3µM*
SMILES	ALDH1A1 inh	VP16 counter	PLK1 PBD inh	Sfp inh	RORg inh
COc1cccc(/C=C2/SC(=S)N(CCCC(=O)Nc3ccc(O)cc3)C2=O)c1	nt	0.35µM*	-10%	20%	0.35µM*
COc1ccccc1NC(=O)c1cc2ccc(O)cc2o/c1=N\O	-9%	2.2µM*	-5%	-10%	0.89µM*
CCOC(=O)/C(C#N)=C/c1ccc(OCC(=O)Nc2ccc(OC)cc2)c(OC)c1	5µM*	-9%	-9%	13%	-39%
Cn1[nH]c2c(c1=O)[C@H](c1ccc(F)cc1)O[C@H](CCc1ccccc1)C2	nt	nt	19µM*	nt	nt
Cc1ccc(CN2C(=O)C3CCCN3c3ncccc32)cc1 (centres undefined)	nt	-9%	-4%	-3%	31%
CCCN1CCc2[nH]c(=S)[nH]c(=O)c2C1	?	-11%	-6%	50µM*	6%
COc1ccc(S(=O)(=O)NC(=O)C2(C)CCN2C(=O)Cc2ccc(C(C)(C)C)cc2)cc1 (centres undefined)	nt	nt	-3%	nt	nt
CCCCNC(=S)NNc1c(Cl)cc(Cl)cc1Cl	-9%	5µM*	?	-23%	2.5µM*
CC1CCc2nc(NC(=O)C3CCCO3)sc2C1 (centres undefined)	20µM*	?	24µM*	-29%	?
O=C(O)c1c2c(nc3ccc(S(=O)(=O)N4CCC(C(=O)NC5CCCC5)CC4)cc13)CCCCC2	?	-11%	-6%	15%	?
C/C(CC1CC(COCC(C)C)OC1=O)=N\NC(N)=S (centres undefined)	?	2%	-3%	50µM*	?
COc1cccc(C(=O)Nc2ccc(NC(=O)C3C4C=CC(C4)C3C(=O)O)cc2)c1 (centres undefined)	nt	-9%	-12%	-23%	36%
CCCCNC(=O)c1ccc2nc(CC)c(N(CC)CCN(C)C)n2c1	nt	nt	-1%	nt	nt
Cc1ccc2nc(C3CCCCC3)c(Cc3ccccc3)n2c1	nt	nt	-2%	nt	nt
CCOc1ccc(C(=O)Nc2ccc3nc(N4CCN(CC)CC4)cc(C)c3c2)cc1	nt	1%	-9%	6%	-5%
COC(=O)c1ccc(CSCc2ccc(C(=O)OC)o2)o1	nt	-5%	-29%	4%	16%
O=C1c2ccccc2C(c2nc3ccccc3[nH]2)N1Cc1ccco1 (centres undefined)	nt	nt	-11%	nt	nt
CCCCNC(=S)NNC(=O)c1nn(C)cc1Cl	9%	-30%	-12%	17%	14µM*
O=C(c1ccccc1)N1CCOC(O)(c2ccccc2)C1c1ccccc1 (centres undefined)	nt	nt	-6%	nt	nt
COc1ccccc1NC(=O)CC(=O)CSc1nnc(-c2ccc(C)cc2)n1-c1ccccc1	?	10µM*	0%	9%	7.1µM*
CC=CCn1c(SCc2ccccc2)nc2c1c(=O)[nH]c(=O)n2C	nt	nt	27µM*	nt	nt
CC(C)NC(=O)N[C@H]1CC[C@H](CC(=O)NCc2ccc(Oc3ccccc3)cc2)O[C@@H]1CO	nt	nt	-14%	nt	nt
COc1cc(/C=N/NC(=O)c2cccc3ccccc23)cc(OC)c1O	nt	7%	-8%	-11%	0%
COc1cc(OC)cc(C(=O)Oc2ccc(/C=N/Nc3nc4ccccc4s3)cc2OC)c1	2%	-23%	-6%	-19%	10µM*
COc1ccc(C2CC(=O)N3CN(c4ccccc4F)CSC3=C2C#N)cc1OC (centres undefined)	7.1µM*	-5%	30µM*	8.9µM*	21%
CCc1ccc(Cc2cnc(NC(=O)C3=NCCN3)s2)cc1	2%	?	-2%	6%	7.1µM*
